These results are taken from PubChem BioAssay (EPA / NIEHS).

“And” between values parts separate entries of the source, which are not always exact repeats. Equal values may be shown once. Results filed as inconclusive are left out. A structure can be active in one record and inactive in another. The source made the active and inactive calls. How the source made its calls, unless noted: active means hit-call score of the fitted dose curve at least 0.9, where 1 is the maximum; inactive means score below 0.9.

Test [1] deals with Paired box protein Pax-6 (Homo sapiens) (UniProt P26367). Nature of the test: ATG_Pax6_CIS: Attagene CIS-FACTORIAL HepG2 Assay for human Paired Box 6 (PAX6) (AID 2282956). The conditions noted are these: HepG2 CIS-FACTORIAL PAX6 reporter transcription, RNA readout; actives raise or lower the signal. The essentials:
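Readout: reporter transcript fluorescence after RT-PCR and capillary electrophoresis. Cells: HepG2, transiently transfected with cis-regulated MRTUs. Exposure 24 h. Gain or loss of signal fitted bidirectionally relative to DMSO.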

A short description of test [2]: ATG_PXRE_CIS: Attagene CIS-FACTORIAL HepG2 Assay for human Pregnane X Receptor Element (PXRE) (AID 2282957). To be noted: HepG2 Attagene CIS-FACTORIAL PXRE reporter, mRNA; actives raise or lower the signal. Put shortly: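 After a 24 h chemical incubation, total RNA from transfected HepG2 cells was reverse-transcribed and reporter cDNA amplified, FAM-labeled, HpaI-digested and sized by capillary electrophoresis. DMSO served as baseline for bidirectional curve fitting.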

The nature of test [3]: ATG_PPRE_CIS: Attagene CIS-FACTORIAL HepG2 Assay for human Peroxisome Proliferator-activated Response Element (PPRE) (AID 2282958). The conditions noted are these: HepG2 PPRE cis-element reporter, Attagene transcription factor profiling; actives raise or lower the signal. The essentials: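 Read-out: fluorescent reporter mRNA fragments resolved by capillary electrophoresis after RT-PCR. HepG2 cells carried transiently transfected PPRE-driven cis reporter constructs and were dosed for 24 h; gain or loss of signal fitted relative to DMSO.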

The nature of test [4]: ATG_RORE_CIS: Attagene CIS-FACTORIAL HepG2 Assay for human RAR-related Orphan Receptor Element (RORE) (AID 2282959). The conditions noted are these: HepG2 Attagene cis-factorial RORE reporter, mRNA; actives raise or lower the signal. Put shortly:
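Readout: fluorescent reporter mRNA by RT-PCR plus capillary electrophoresis, 24 h after dosing transfected HepG2 cells. Endogenous transcription factor activity on a cis promoter element is measured. Gain or loss of signal fitted against DMSO.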

Test [5] can be described thus: ATG_Sox_CIS: Attagene CIS-FACTORIAL HepG2 Assay for human SRY-box transcription factor (SOX) (AID 2282960). The conditions noted are these: HepG2 Attagene cis-factorial SOX reporter, mRNA; actives raise or lower the signal. Put shortly:
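Read-out: fluorescent RT-PCR products of SOX1-linked reporter transcripts resolved by capillary electrophoresis, fitted bidirectionally against DMSO. Transiently transfected HepG2 cells, 24 h after chemical exposure, endogenous transcription factor activity.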

Test [6] concerns the target Transcription factor Sp1 (Homo sapiens) (UniProt P08047). Briefly: ATG_Sp1_CIS: Attagene CIS-FACTORIAL HepG2 Assay for human Specificity Protein 1 (Sp1) (AID 2282961). To be noted: HepG2 Sp1 cis-reporter transcription, actives raise or lower the signal. The essentials: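 Read-out: fluorescence of 6-FAM-labeled, HpaI-digested RT-PCR products separated by capillary electrophoresis. HepG2 cells carried transfected cis-element reporter units and were exposed to chemicals for 24 h; gain or loss of signal fitted relative to DMSO.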

Test [7] in a line: ATG_SREBP_CIS: Attagene CIS-FACTORIAL HepG2 Assay for human Sterol Regulatory Element Binding (SREBP) (AID 2282962). The conditions noted are these: HepG2 Attagene cis-factorial SREBP reporter, mRNA; actives raise or lower the signal. Put shortly:
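Readout: fluorescent reporter-transcript peaks resolved by capillary electrophoresis after RT-PCR. Cells were human HepG2 carrying transfected cis-promoter reporter constructs, dosed for 24 h. Gain or loss of signal was fitted against DMSO controls.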

Test [8] addresses Signal transducer and activator of transcription 3 (Homo sapiens) (UniProt P40763). Briefly: ATG_STAT3_CIS: Attagene CIS-FACTORIAL HepG2 Assay for human Signal Transducer and Activator of Transcription 3 (STAT3) (AID 2282963). The conditions noted are these: HepG2, Attagene cis-factorial STAT3 reporter transcription; actives raise or lower the signal. The essentials:
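Cis-factorial format: endogenous transcription factors in HepG2 drive transfected reporter units. After 24 h treatment, reporter RNA was reverse-transcribed, amplified, FAM-labelled and HpaI-digested before CE analysis; activity scored in both directions against DMSO.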

Test [9] is described as follows: ATG_TA_CIS: Attagene CIS-FACTORIAL HepG2 Assay for human TA Basal Promoter (AID 2282964). The conditions noted are these: HepG2 Attagene CIS-factorial TA basal promoter reporter; actives raise or lower the signal. The essentials:
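Steps: transfect HepG2 with MRTUs; dose 24 h; isolate RNA, DNase-treat, reverse-transcribe; PCR and FAM-label reporter cDNA; digest with HpaI 2h at 37 C; run capillary electrophoresis. Activity fitted both directions against DMSO.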

Test [10] in a line: ATG_TCF_b_cat_CIS: Attagene CIS-FACTORIAL HepG2 Assay for human T-Cell-Factor with beta-catenin (TCF/b-cat) (AID 2282965). The conditions noted are these: HepG2 TCF/beta-catenin cis-reporter transcription, actives raise or lower the signal. The essentials:
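Measured: reporter mRNA in HepG2 transiently transfected with cis-promoter reporter units, 24 h after chemical addition. Fitting was bidirectional, DMSO as negative control.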

The nature of test [11]: ATG_TAL_CIS: Attagene CIS-FACTORIAL HepG2 Assay for human TAL Basal Promoter (AID 2282966).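 Further: background control endpoint measuring basal TAL promoter reporter mRNA not a specific factor.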 To be noted: HepG2 Attagene cis-factorial TAL promoter reporter; actives raise or lower the signal. Put shortly:
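Basal-promoter background-control endpoint from a multiplexed HepG2 reporter panel. Cells were exposed 24 h, then reporter mRNA was read by RT-PCR/CE fluorescence and fitted in both directions relative to DMSO.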

The nature of test [12]: ATG_TGFb_CIS: Attagene CIS-FACTORIAL HepG2 Assay for human Transforming Growth Factor (TGF) (AID 2282967). The conditions noted are these: HepG2 Attagene CIS TGFb reporter, mRNA transcription; actives raise or lower the signal. The essentials: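 Cells were dosed for 24 hours, after which total RNA was reverse-transcribed and reporter sequences amplified, labeled and sized by capillary electrophoresis. Activity was fitted in both directions against DMSO.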

Test [13] in a line: ATG_VDRE_CIS: Attagene CIS-FACTORIAL HepG2 Assay for human Vitamin D Receptor Element (VDRE) (AID 2282968). To be noted: HepG2 VDRE cis-reporter transcription, actives raise or lower the signal. The essentials: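 Measures endogenous factor activity through cis-element-driven reporter transcripts in transiently transfected HepG2. Cells are treated 24 h; reporter mRNA is quantified by RT-PCR and capillary electrophoresis; fitting is bidirectional.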

Test [14] deals with Estrogen receptor (Homo sapiens) (UniProt P03372). Nature of the test: ATG_ERa_TRANS: Attagene TRANS-FACTORIAL HepG2 Assay for human Estrogen Receptor alpha (ERa) (AID 2282970; active means hit-call score of the fitted dose curve at least 0.9, where 1 is the maximum). To be noted: HepG2 Attagene TRANS ERa GAL4 reporter, mRNA. Put shortly:
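Gal4-fusion ERa transactivation, measured as reporter transcript level in transiently transfected HepG2 cells. Exposure 24 h; RT-PCR plus capillary electrophoresis with fluorescence detection.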

The target in test [15] is X-box-binding protein 1 (Homo sapiens) (UniProt P17861). Briefly: ATG_Xbp1_CIS: Attagene CIS-FACTORIAL HepG2 Assay for human X-box Binding Protein 1 (XBP1) (AID 2282972). To be noted: HepG2 XBP1 cis-element reporter, Attagene multiplex; actives raise or lower the signal. Put shortly: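 Read-out: fluorescent reporter mRNA fragments resolved by capillary electrophoresis after RT-PCR. Human HepG2 liver cells carried transfected cis-promoter reporter units and were exposed to chemicals for 24 hours. Gain or loss of signal fitted relative to DMSO baseline.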
Chain of X-box-binding protein 1 (Homo sapiens) (P17861 whole entry, looked up, the tested form may be a part): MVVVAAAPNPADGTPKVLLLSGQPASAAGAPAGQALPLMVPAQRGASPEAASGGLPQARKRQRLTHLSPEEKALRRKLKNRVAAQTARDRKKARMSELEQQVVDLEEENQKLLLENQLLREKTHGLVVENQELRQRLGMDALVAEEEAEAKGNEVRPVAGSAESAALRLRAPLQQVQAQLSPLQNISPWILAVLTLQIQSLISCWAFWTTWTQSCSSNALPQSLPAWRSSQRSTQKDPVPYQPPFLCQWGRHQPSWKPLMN

The target in test [16] is Nuclear receptor subfamily 1 group I member 3 (Homo sapiens) (UniProt Q14994). Nature of the test: ATG_CAR_TRANS: Attagene TRANS-FACTORIAL HepG2 Assay for human Constitutive Androstane Receptor (CAR) (AID 2282969; active means hit-call score of the fitted dose curve at least 0.9, where 1 is the maximum;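 further: activators raise reporter mRNA above DMSO so AC50 marks induction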). To be noted: HepG2 Attagene TRANS-FACTORIAL CAR reporter. Put shortly:
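Signal is reporter mRNA induction relative to DMSO, measured 24 h after dosing by RT-PCR with fluorescent primer extension and capillary electrophoresis. Human HepG2 liver cells carried transiently transfected chimeric NR-Gal4/GAL4-UAS reporter constructs.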

Test [17] can be described thus: ATG_M_19_TRANS: Attagene TRANS-FACTORIAL HepG2 Assay for M19 Transcription Factor (Internal Marker) (AID 2282974; active means hit-call score of the fitted dose curve at least 0.9, where 1 is the maximum). The conditions noted are these: HepG2 Attagene TRANS-FACTORIAL M19 internal marker reporter. The essentials:
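24 h chemical exposure of transiently transfected HepG2 (MRTU library). RNA → oligo(dT) RT → PCR → 6-FAM labelling → HpaI cut → CE fluorescence. Positive-direction fit vs DMSO baseline; background internal-marker readout.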

Test [18] in a line: ATG_GAL4_TRANS: Attagene TRANS-FACTORIAL HepG2 Assay for GAL4 (Internal Marker) (AID 2282976; active means hit-call score of the fitted dose curve at least 0.9, where 1 is the maximum). The conditions noted are these: HepG2 Attagene TRANS GAL4 internal marker reporter. The essentials: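 Background-control readout: GAL4-UAS reporter transcript in transiently transfected HepG2 cells after 24 h compound exposure. Measured by RT-PCR, 6-FAM primer extension, HpaI digest and capillary electrophoresis; gain-of-signal fit versus DMSO.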

Chain of Paired box protein Pax-6 (Homo sapiens) (P26367 whole entry, looked up): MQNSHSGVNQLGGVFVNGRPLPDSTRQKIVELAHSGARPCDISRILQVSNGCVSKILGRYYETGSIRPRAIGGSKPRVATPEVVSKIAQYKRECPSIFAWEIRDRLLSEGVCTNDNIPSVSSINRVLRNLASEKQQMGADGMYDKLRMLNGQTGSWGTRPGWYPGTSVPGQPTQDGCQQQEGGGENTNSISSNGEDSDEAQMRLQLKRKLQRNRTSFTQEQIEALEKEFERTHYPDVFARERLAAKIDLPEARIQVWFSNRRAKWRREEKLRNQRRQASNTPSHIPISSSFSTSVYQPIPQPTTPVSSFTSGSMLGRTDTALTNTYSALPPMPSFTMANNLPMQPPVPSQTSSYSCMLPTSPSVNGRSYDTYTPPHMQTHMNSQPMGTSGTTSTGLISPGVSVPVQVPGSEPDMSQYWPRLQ
Chain of Transcription factor Sp1 (Homo sapiens) (P08047 whole entry, looked up): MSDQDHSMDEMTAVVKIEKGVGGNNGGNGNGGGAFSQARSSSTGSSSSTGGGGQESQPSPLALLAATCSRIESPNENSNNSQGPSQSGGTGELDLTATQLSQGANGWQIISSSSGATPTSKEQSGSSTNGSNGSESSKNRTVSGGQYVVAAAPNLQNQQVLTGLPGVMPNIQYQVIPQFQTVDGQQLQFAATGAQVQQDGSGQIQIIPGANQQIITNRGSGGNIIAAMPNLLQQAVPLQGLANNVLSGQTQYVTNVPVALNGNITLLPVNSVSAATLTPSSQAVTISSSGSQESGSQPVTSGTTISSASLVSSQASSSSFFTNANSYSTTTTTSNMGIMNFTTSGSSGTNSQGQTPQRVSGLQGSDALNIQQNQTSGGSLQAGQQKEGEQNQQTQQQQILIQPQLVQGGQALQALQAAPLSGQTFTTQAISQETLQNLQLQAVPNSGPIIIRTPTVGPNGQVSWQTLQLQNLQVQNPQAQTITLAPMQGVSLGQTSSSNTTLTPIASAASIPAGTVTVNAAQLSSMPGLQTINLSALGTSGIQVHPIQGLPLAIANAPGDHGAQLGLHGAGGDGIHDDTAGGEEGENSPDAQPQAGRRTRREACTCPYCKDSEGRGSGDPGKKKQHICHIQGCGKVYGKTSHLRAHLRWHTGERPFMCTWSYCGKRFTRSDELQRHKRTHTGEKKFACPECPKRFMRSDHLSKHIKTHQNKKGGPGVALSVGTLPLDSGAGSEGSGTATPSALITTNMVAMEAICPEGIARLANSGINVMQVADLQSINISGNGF
Chain of Nuclear receptor subfamily 1 group I member 3 (Homo sapiens) (Q14994 whole entry, looked up, the tested form may be a part): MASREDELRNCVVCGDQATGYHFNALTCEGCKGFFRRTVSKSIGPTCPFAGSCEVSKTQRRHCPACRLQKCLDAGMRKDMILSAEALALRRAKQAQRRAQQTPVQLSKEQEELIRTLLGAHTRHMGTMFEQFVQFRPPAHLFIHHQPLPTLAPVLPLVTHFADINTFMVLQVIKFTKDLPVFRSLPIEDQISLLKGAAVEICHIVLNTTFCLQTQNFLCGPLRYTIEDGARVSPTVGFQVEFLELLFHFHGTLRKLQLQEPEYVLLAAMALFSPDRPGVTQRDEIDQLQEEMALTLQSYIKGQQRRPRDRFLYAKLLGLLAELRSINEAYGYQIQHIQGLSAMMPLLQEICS
Chain of Signal transducer and activator of transcription 3 (Homo sapiens) (P40763 whole entry, looked up): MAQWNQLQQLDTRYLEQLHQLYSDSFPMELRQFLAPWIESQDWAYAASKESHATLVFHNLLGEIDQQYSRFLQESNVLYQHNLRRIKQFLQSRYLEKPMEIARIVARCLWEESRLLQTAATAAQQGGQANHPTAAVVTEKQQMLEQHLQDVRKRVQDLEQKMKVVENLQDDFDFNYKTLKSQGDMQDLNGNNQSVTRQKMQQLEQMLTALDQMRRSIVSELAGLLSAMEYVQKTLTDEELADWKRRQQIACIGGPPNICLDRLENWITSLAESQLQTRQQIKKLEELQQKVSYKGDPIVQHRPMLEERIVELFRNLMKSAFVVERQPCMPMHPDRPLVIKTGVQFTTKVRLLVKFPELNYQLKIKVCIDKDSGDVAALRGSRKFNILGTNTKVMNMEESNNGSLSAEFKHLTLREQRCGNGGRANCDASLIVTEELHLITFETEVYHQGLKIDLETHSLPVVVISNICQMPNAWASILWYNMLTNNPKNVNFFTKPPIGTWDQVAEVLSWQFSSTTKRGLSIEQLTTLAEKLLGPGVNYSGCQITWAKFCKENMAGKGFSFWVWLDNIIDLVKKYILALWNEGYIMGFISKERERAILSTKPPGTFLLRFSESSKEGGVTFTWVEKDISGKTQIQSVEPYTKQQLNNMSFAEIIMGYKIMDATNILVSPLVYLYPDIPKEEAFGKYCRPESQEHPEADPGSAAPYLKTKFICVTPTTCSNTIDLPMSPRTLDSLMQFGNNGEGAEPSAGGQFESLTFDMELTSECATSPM
Chain of Estrogen receptor (Homo sapiens) (P03372 whole entry, looked up, the tested form may be a part): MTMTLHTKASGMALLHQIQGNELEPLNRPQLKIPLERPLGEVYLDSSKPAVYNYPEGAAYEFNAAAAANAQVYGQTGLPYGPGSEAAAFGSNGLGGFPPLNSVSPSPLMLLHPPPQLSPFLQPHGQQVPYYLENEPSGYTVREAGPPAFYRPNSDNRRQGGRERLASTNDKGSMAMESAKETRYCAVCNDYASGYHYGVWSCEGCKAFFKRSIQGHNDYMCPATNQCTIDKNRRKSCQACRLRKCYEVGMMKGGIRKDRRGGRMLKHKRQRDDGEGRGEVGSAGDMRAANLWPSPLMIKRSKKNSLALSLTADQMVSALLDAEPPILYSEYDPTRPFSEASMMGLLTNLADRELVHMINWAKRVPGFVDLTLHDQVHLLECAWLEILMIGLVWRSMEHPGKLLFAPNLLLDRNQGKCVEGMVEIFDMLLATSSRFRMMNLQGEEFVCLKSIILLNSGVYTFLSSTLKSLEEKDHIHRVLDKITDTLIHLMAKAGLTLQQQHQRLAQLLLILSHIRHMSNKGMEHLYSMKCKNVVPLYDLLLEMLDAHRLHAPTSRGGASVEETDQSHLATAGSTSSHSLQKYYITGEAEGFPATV

In the case of `COc1cc(C(=O)NC2CCN(C)CC2)ccc1Nc1ncc2c(n1)N(C1CCCC1)CC(F)(F)C(=O)N2C`, the AC50 is 3.75 µM (active) in [1]; 1.01 µM (active) in test [2]; 3.55 µM (active) in test [4]; 525 nM (active) in test [6]; 1.56 µM (active) in test [7]; 4.26 µM (active) in [10]. For the same compound, the results for the AC50 in test [13] and in test [15] were 3.09 µM (active) and 2.31 µM (active), respectively. In addition, the result in test [3], in test [5], in test [8], in test [9], in [11] and in test [12] was inactive. For the same compound, in [14], the outcome was inactive.

As to `O=c1c(-c2ccc(O)cc2)coc2cc(O)cc(O)c12`, the compound was called inactive in test [1], in test [2], in test [3], in test [4], in test [5] and in test [6]. In addition, the compound was called inactive in [8], in [9], in test [10], in [11], in [12] and in test [13]. Besides, the result in test [16], in test [15], in test [17] and in test [18] was inactive. The AC50 in test [2] is 27.9 µM (active); in test [3], 14.7 µM (active) and 66.3 µM (active) and 50 µM (active); in [6], 58.4 µM (active) and 80.7 µM (active); in [7], 28.2 µM (active) [middle of 4 runs]; in [11] it was 77.3 µM (active) and 100 µM (active) and 27 µM (active); in test [13], 61.3 µM (active).

Regarding `CCCCCCCCCCCC[N+](C)(C)C`, the compound was classed as inactive in [1], in test [2], in [3], in test [4], in [5] and in test [6]. Further, the outcome in test [8], in test [9], in test [10], in [11], in test [12] and in test [13] was inactive. Further, the call in test [15] and in test [17] was inactive. Further, the AC50 is 1.26 µM (active) in test [2]; 26.1 µM (active) and 25.6 µM (active) in test [7]; 33.4 µM (active) in test [15].
